Compound activity deposited in PubChem BioAssay by National Center for Advancing Translational Sciences (NCATS).
KB-V1 cytotox: KB-V1 MDR subline cytotoxicity. KB-V1 MDR cells viability, CellTiter-Glo, 72 h. hit rate 3.4% among 400,000. Potency, µM (top dose mostly 46.1 µM), actives largely listed as cytotoxic; also: % is scaled to controls: 0 for no effect and ±100 for the full control effect; nearly all actives have a fitted effect of over 60% in size
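Cytotoxicity toward P-gp-expressing KB-V1 cells was determined as loss of CellTiter-Glo luminescence after 72 h at 37 degrees C. Compounds were tested in quantitative HTS format across a concentration range, with curves fitted to normalized data.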
HT1080 IDH1KD tx: HT-1080 IDH1 knockdown cell toxicity (counter line); HT-1080 IDH1 knockdown viability, ATP luminescence, 48 h; Potency, µM (series often up to 46.1 µM), for the others: top-dose activity, negative = toxicity, actives largely listed as cytotoxic; hit rate 2% among 360,000;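 also: 0% = DMSO wells and -100% = cell-free medium wells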
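HT-1080-IDH1KD cells (IDH1 knocked down), 750/well in RPMI with 5% FBS, treated with compound 48 h at 37 degrees C. Viability by CellTiter-Glo luminescence, normalised to DMSO and no-cell wells; concentration-response curves classed.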
MCF10A rereplic: inducers of DNA re-replication in MCF 10A breast cells | MCF 10A DNA re-replication, Hoechst nuclear intensity, 48 h | Potency, µM (top dose mostly 46.1 µM), for the others: at the highest dose activity, positive = re-replication, usual class: activators | hit rate 2.9% among 350,000; also: % of control where 0% means no effect; nearly all actives have a fitted effect of over 50% in size
SW480 rereplic: induces DNA re-replication in SW480 colon adenocarcinoma cells. SW480 DNA re-replication, Hoechst DNA content imaging, 48 h. Potency, µM (doses to about 46.1 µM), inactives show top-dose re-replication activation, hits mostly activators. hit rate 1.8% among 340,000. AID 624297; also: % of control where 0% means no effect; nearly all actives have a fitted effect of over 55% in size
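250 cells/well; 23 nL cpd via pin tool; 48 hr, 37 C, 5% CO2; Hoechst 40 min; imager read of total nuclear intensity, ex 405/em 500-530 nm.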
HT1080NT lethal: kills 2HG-producing HT-1080-NT fibrosarcoma cells; HT-1080-NT fibrosarcoma viability, CellTiter-Glo ATP luminescence, 48 h; Potency, µM (top dose mostly 46.1 µM), for inactives: at the top dose activity, negative = less viability, usual class: cytotoxic; hit rate 1.6% among 360,000; AID 686970;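 also: NT is the 2HG producing partner of a matched IDH1 knockdown line; 0% = DMSO-treated cells and -100% = media-only wells without cells; nearly all actives have a fitted effect of over 55% in size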
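Viability of the 2HG-overproducing fibrosarcoma line after 48 hours of compound exposure at 37 degrees C was determined by luminescence with CellTiter-Glo, and concentration-effect curves were then fitted and categorized.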
KB-3-1 tox: kills parental KB-3-1 adenocarcinoma cells | hit rate 1.4% among 400,000 | Potency, µM (highest dose often 46.1 µM), hits mostly cytotoxic | KB-3-1 viability, CellTiter-Glo ATP luminescence, 72 h; also: % is scaled to controls: 0 for no effect and ±100 for the full control effect; nearly all actives have a fitted effect of over 60% in size
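Cells are dispensed, compounds pinned in, plates held at 37 °C for 72 h, then CellTiter-Glo is added and luminescence read after 10 minutes. Cell line: parental KB-3-1 in phenol-red-free DMEM, 10% FBS.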
* marks the source's active call; other numbers are inactive results; i = inactive; ? = inconclusive; · = no result given; [ ] = another dose, or the depositor's remark. Compounds with a hit are over-represented: about 8% of the library has one in this group of screens. Calls follow the shape of the dose curve; as a rule, active = well fitted curve in the direction sought with a large enough effect; inconclusive = small, poorly fitted or top-dose-only effect, or another doubt; inactive = no such curve, though single readings can be large; an effect the other way counts as inactive or inconclusive. Potency is read from the fitted curve at half-maximal effect.

SMILES	KB-V1 cytotox	HT1080 IDH1KD tx	MCF10A rereplic	SW480 rereplic	HT1080NT lethal	KB-3-1 tox
CC1(C)CC(C(CCN(Cc2ccccc2)C(=O)c2ccco2)c2ccc(F)cc2)CCO1 (configuration not stated)	9.2µM*	?	8.2µM*	-77%	?	?
COc1cc(/C=C2/C(=N)N3C(=NC2=O)SN=C3S(C)(=O)=O)ccc1OS(=O)(=O)c1ccc(C)cc1	i	?	?	?	-26%	i
CCOc1ccccc1N(CC(=O)Nc1ccccc1F)S(=O)(=O)c1ccccc1	?	-11%	0.58µM*	?	-13%	i
O=C(O)[C@H](Cc1ccccc1)NC(=O)N1CCC(Cc2ccccc2)CC1	i	0%	15%	-61%	5%	i
CCc1ccc(OCC(=O)NC(NC(=S)Nc2ccccc2)C(Cl)(Cl)Cl)cc1 (configuration not stated)	i	16µM*	?	9%	16µM*	?
CCc1ccccc1NC(=O)CN(C)C(=O)CSc1nnc(Nc2ccc(C)cc2)s1	15µM*	0%	-36%	-51%	-8%	i
CC1=CC(C)(C)NC(=S)N1c1ccc([N+](=O)[O-])cc1	i	?	-25%	-10%	-27%	i
O=C(O)C1=CC(=C(c2ccc(O)c(C(=O)O)c2)c2ccc(O)c(C(=O)O)c2)C=CC1=O	·	7%	·	·	2%	·
O=C(Nc1cccc2ncccc12)c1ccc([N+](=O)[O-])o1	?	15µM*	4.6µM*	1.5µM*	16µM*	i
CCn1c(CCNC(=O)c2ccc(OC)c(OC)c2)nc2ccccc21	3.7µM*	3%	0%	1%	9%	i
COc1cc(C(=O)COC(=O)CNC(=O)C2CCCCC2)cc(OC)c1OC	i	0%	4%	-1%	-1%	i
O=C(Nc1ccccc1N1CCCCC1)c1cccc(Cl)c1	i	7%	21µM*	0%	12%	i
Cn1c(N2CCOCC2)nc2c1c(=O)n(Cc1ccc(Cl)cc1)c(=O)n2C	23µM*	3%	13%	0%	4%	i
CCOc1ccc(NC(=O)CN(c2ccc(CC)cc2)S(=O)(=O)c2c(C)noc2C)cc1	i	·	·	·	·	i
CC(C)C[C@@H](COc1ccccc1)N1CCN(CCc2ccccc2)CCC1=O	?	-7%	4%	-26%[9.22 µM]	-3%	?
Cc1noc(C)c1C(=O)Nc1sc2c(c1C(N)=O)CCC2	i	12%	-3%	-7%	9%	i
OC(CNCCc1ccccc1)COc1ccc(OCC(O)CNCCc2ccccc2)cc1 (configuration not stated)	?	23µM*	?	?	?	21µM*
Fc1ccc(-n2cc(CNCCc3ccccn3)c(-c3ccccc3Cl)n2)cc1	21µM*	21µM*	?	6%	21µM*	?
C=CCOc1cccn2c(N(C=O)Cc3ccccc3)c(CC)nc12	i	2%	·	·	8%	i
CCC(C(=O)NCCc1ccc(Cl)cc1)n1nc(C)c2c(C)n(-c3ccccc3)nc2c1=O (configuration not stated)	i	·	·	·	·	i
Cc1ccccc1N=C1NC(=O)C(CO)(CO)S1	i	6%	-2%	4%	-3%	i
CCn1c(SCC(=O)Nc2ccccc2C(=O)OC)nnc1-c1cccc(C)c1	?	-6%	-25%	4%	-28%	i
CCC1=C[C@@H]2CN(C1)Cc1c([nH]c3ccccc13)[C@@](C(=O)OC)(c1cc3c(cc1OC)N(C)[C@H]1[C@@](O)(C(=O)OC)[C@H](OC(C)=O)[C@]4(CC)C=CCN5CC[C@]31[C@@H]54)C2	?	·	·	·	·	0.029µM*
Cc1cccnc1NC(=O)c1ccc([N+](=O)[O-])o1	i	16%	0%	?	-1%	i
COc1cc(OC)c(C2=NOC(C(=O)Nc3cc(C)nn3-c3ccccc3)C2)cc1Cl (configuration not stated)	18µM*	-6%	1%	1%	0%	i
SMILES	KB-V1 cytotox	HT1080 IDH1KD tx	MCF10A rereplic	SW480 rereplic	HT1080NT lethal	KB-3-1 tox
Cn1c2ccccc2c2cc(/C=N/NC(=O)c3ccc(O)cc3O)ccc21	i	?	140%	?	-29%	?
CCOc1cc(/C=N/NC(=O)N/N=C/c2ccc(O)c(OCC)c2)ccc1O	i	2.6µM*	?	?	1.8µM*	6.5µM*
O=C1CC(c2ccc(O)cc2)Oc2ccccc21 (configuration not stated)	i	7%	?	3%	-10%	i
CCOC(=O)C(=Cc1ccc(-n2ccnc2)cc1)C(=O)OCC	?	5.8µM*	2.6µM*	6.5µM*	10µM*	21µM*
COc1ccc(C(CNc2nc(-c3cccnc3)nc3ccccc23)N(C)C)cc1 (configuration not stated)	i	16µM*	?	245%	16µM*	i
CC(Oc1ccccc1)C(=O)Nc1nc2c(s1)C(=O)CC(C)(C)C2 (configuration not stated)	i	2%	17%	-7%	3%	i
COc1ccccc1C(=O)Nc1ccc2c(c1)nc(CCNC(C)=O)n2C	i	14%	-4%	-12%	24%	i
COc1ccccc1CN(Cc1nc2ccccc2c(=O)[nH]1)S(=O)(=O)c1ccc2ccccc2c1	13µM*	6.3µM*	-18%	?	?	i
Cn1nnc2cc(C(=O)Nc3ccc4ccccc4c3)ccc21	i	15%	1%	-10%	24%	i
CCNC(=S)NNC(=O)c1cc(-c2cccc(OCC)c2)nc2ccccc12	i	7%	1%	-14%	?	i
O=c1n(CC2CO2)c(=O)n(CC2CO2)c(=O)n1CC1CO1 (configuration not stated)	i	-21%	1.8µM*	9.2µM*	0%	?
COc1ccc(Nc2nc3cc(-c4sccc4C)sc3c(=O)n2C)cc1OC	6.5µM*	1.3µM*	·	·	?	5.8µM*
Cn1c(=O)c2cc(NC(=O)Cc3cccnc3)ccc2n1-c1ccc2ccccc2c1	?	18µM*	·	·	?	?
CC(C)C1=NN(C(=O)c2cccnc2)C(O)(C(F)(F)F)C1 (configuration not stated)	i	-2%	?	2%	6%	i
Cn1cc(SCC(=O)O)c2ccccc21	i	-3%	11%	-17%	-5%	i
COc1ccc(-c2nc(-c3cccc(C(F)(F)F)c3)no2)cc1OC	i	-2%	9%	-1%	-1%	i
CCOC(=O)c1cc(-c2ccccc2)n(CCC(=O)N2CCN(c3ccc(OC)cc3)CC2)c1C	?	-9%	26µM*	4%	-6%	i
CCc1c(C)nc2ncnn2c1N1CCCC(C(=O)NCCc2ccccc2)C1 (configuration not stated)	13µM*	?	2%	-3%	2%	?
N#CC1=C(N)N(c2ccc(Br)cc2)C2=C(C(=O)CCC2)C1c1cccnc1 (configuration not stated)	i	?	?	?	13µM*	i
COc1cc(OC)cc(-c2c(-c3cccs3)c3cc(-c4cnc(N)nc4)ccc3n2C)c1	?	?	23µM*	?	?	?
COC(=O)c1ccc2nc(Nc3nc4c(F)cc(F)cc4s3)sc2c1	i	-5%	2.3µM*	0.23µM*	-10%	?
